# From the supplement of paper PMC8728848
# Shown is part of a subset that was picked to be rich in the strongest signals.
# Assays:
# Experiment in all cases: glycan array binding signal (z-score within array); higher = stronger binding
# Conditions in all cases: glycan notation: IUPAC condensed, linker removed
# [1] = target: Gal(b1-4)GlcNAc(b1-2)[Gal(b1-4)GlcNAc(b1-4)]Man(a1-3)[Gal(b1-4)GlcNAc(b1-2)[Gal(b1-4)GlcNAc(b1-6)]Man(a1-6)]Man(b1-4)GlcNAc(b1-4)GlcNAc
# How it was run: (§1)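 The Consortium for Functional Glycomics database supplied 3228 glycan arrays, of which those lacking an available protein sequence were dropped. The binding signal, a within-array Z-score, was averaged across arrays of the same protein sequence and across linkers. Negative scores can be read as non-binding.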
# [2] = target: Gal(b1-4)GlcNAc(b1-3)Gal(b1-4)GlcNAc(b1-2)Man(a1-3)[Gal(b1-4)GlcNAc(b1-3)Gal(b1-4)GlcNAc(b1-2)Man(a1-6)]Man(b1-4)GlcNAc(b1-4)[Fuc(a1-6)]GlcNAc
# How it was run: as §1
# [3] = target: Gal(b1-4)GlcNAc(b1-3)Gal(b1-4)GlcNAc(b1-3)Gal(b1-4)GlcNAc(b1-2)Man(a1-3)[Gal(b1-4)GlcNAc(b1-3)Gal(b1-4)GlcNAc(b1-3)Gal(b1-4)GlcNAc(b1-2)Man(a1-6)]Man(b1-4)GlcNAc(b1-4)[Fuc(a1-6)]GlcNAc
# How it was run: as §1
# [4] = target: GalNAc(b1-3)Gal(a1-4)Gal(b1-4)GlcNAc(b1-3)Gal(b1-4)Glc
# How it was run: as §1
# [5] = target: GalNAc(b1-4)GlcNAc6S
# How it was run: as §1
# [6] = target: GlcA(b1-6)Gal
# How it was run: as §1
# [7] = target: GlcNAc(b1-2)Man(a1-3)[GlcNAc(b1-2)Man(a1-6)]Man(b1-4)GlcNAc(b1-4)GlcNAc
# How it was run: as §1
# [8] = target: GlcNAc(b1-2)[GlcNAc(b1-4)]Man(a1-3)[GlcNAc(b1-4)][GlcNAc(b1-2)[GlcNAc(b1-6)]Man(a1-6)]Man(b1-4)GlcNAc(b1-4)[Fuc(a1-6)]GlcNAc
# How it was run: as §1
# [9] = target: GlcNAc(b1-3)Gal(b1-4)Glc
# How it was run: as §1
# [10] = target: GlcNAc(b1-3)Gal(b1-4)GlcNAc(b1-3)Gal(b1-4)GlcNAc(b1-2)[GlcNAc(b1-3)Gal(b1-4)GlcNAc(b1-3)Gal(b1-4)GlcNAc(b1-6)]Man(a1-6)[GlcNAc(b1-3)Gal(b1-4)GlcNAc(b1-3)Gal(b1-4)GlcNAc(b1-2)Man(a1-3)]Man(b1-4)GlcNAc(b1-4)[Fuc(a1-6)]GlcNAc
# How it was run: as §1
# [11] = target: GlcNAc(b1-3)Gal(b1-4)GlcNAc(b1-3)Gal(b1-4)GlcNAc(b1-3)Gal(b1-4)GlcNAc(b1-2)Man(a1-3)[GlcNAc(b1-3)Gal(b1-4)GlcNAc(b1-3)Gal(b1-4)GlcNAc(b1-3)Gal(b1-4)GlcNAc(b1-2)Man(a1-6)]Man(b1-4)GlcNAc(b1-4)GlcNAc
# How it was run: as §1
# [12] = target: GlcNAc(b1-3)Gal(b1-4)GlcNAc(b1-3)Gal(b1-4)GlcNAc(b1-3)Gal(b1-4)GlcNAc(b1-3)Gal(b1-4)GlcNAc(b1-2)Man(a1-3)[GlcNAc(b1-3)Gal(b1-4)GlcNAc(b1-3)Gal(b1-4)GlcNAc(b1-3)Gal(b1-4)GlcNAc(b1-3)Gal(b1-4)GlcNAc(b1-2)Man(a1-6)]Man(b1-4)GlcNAc(b1-4)[Fuc(a1-6)]GlcNAc
# How it was run: as §1
# [13] = target: GlcNAc(b1-3)[GlcNAc(b1-6)]GalNAc
# How it was run: as §1
# [14] = target: GlcNAc(b1-4)GlcNAc
# How it was run: as §1
# [15] = target: GlcNAc6S(b1-3)Gal(b1-4)GlcNAc
# How it was run: as §1
# [16] = target: Man(a1-3)[Man(a1-6)]Man(a1-6)[Man(a1-2)Man(a1-3)]Man(b1-4)GlcNAc(b1-4)GlcNAc
# How it was run: as §1
# [17] = target: Neu5Ac(a2-3)Gal(b1-3)GalNAc(b1-3)Gal(a1-4)Gal(b1-4)Glc
# How it was run: as §1
# [18] = target: Neu5Ac(a2-3)Gal(b1-3)GlcNAc
# How it was run: as §1
# [19] = target: Neu5Ac(a2-3)Gal(b1-3)GlcNAc(b1-2)Man
# How it was run: as §1
# [20] = target: Neu5Ac(a2-3)Gal(b1-4)Glc
# How it was run: as §1
# [21] = target: Neu5Ac(a2-3)Gal(b1-4)GlcNAc(b1-2)Man(a1-3)[GlcNAc(b1-4)][Neu5Ac(a2-3)Gal(b1-4)GlcNAc(b1-2)Man(a1-6)]Man(b1-4)GlcNAc(b1-4)GlcNAc
# How it was run: as §1
# [22] = target: Neu5Ac(a2-3)Gal(b1-4)GlcNAc(b1-6)GalNAc
# How it was run: as §1
# [23] = target: Neu5Ac(a2-3)[Neu5Ac(a2-6)]GalNAc
# How it was run: as §1
# [24] = target: Neu5Ac(a2-8)Neu5Ac
# How it was run: as §1
# [25] = target: Neu5Ac(a2-8)Neu5Ac(a2-8)Neu5Ac(a2-3)[GalNAc(b1-4)]Gal(b1-4)Glc
# How it was run: as §1
# [26] = target: Neu5Gc(a2-8)Neu5Gc(a2-6)Gal(b1-4)GlcNAc
# How it was run: as §1
binder,measurement,setting,value
PX9916F-bfa-443-24-443 (Bacteroides fragilis) (protein) DIRPVGSVIPQTAEEYRALLARAYLNVPNDRGLACLRSDEMLVNDNEYDRNSYGDIERWNDVSPFPGTSQFTWSNFYNVLFIANQVIESQKEITEGTPEVVNQLVGEAHLLRAYLHFVLVNLHGQPYTKSGALNSKSIPLKLDTDLEKTLGRNTVEEVYTSILSDIEHARELINKEKWETVFSYRFNVLSVDALQSRVSLYMGAWPKCLESAEAVLAKKSVLVDMNETPLALPNHFESVESITALEQVMGSSVNNAVWVPATFLALYQEGDKRLAAYFAAPDENGNRKSSKGGKREFSCTFRVGELYLNAAEAAANMDKLPHARMRLLELMRKRYTPEAYDKKENAVNVMDKNALISEILNERARELAFEGHRWFDLRRTTRPRMVKVLQGKTYILEQDDPRYTIPIPRDAIAANPGLAN,glycan array binding signal (z-score),[1],-0.78
same,glycan array binding signal (z-score),[2],0.44
same,glycan array binding signal (z-score),[3],2.81
same,glycan array binding signal (z-score),[4],0.078
same,glycan array binding signal (z-score),[5],0.581
same,glycan array binding signal (z-score),[6],2.71
same,glycan array binding signal (z-score),[7],-0.266
same,glycan array binding signal (z-score),[8],-1.61
same,glycan array binding signal (z-score),[9],-0.475
same,glycan array binding signal (z-score),[10],-0.316
same,glycan array binding signal (z-score),[11],2.55
same,glycan array binding signal (z-score),[12],-0.064
same,glycan array binding signal (z-score),[13],-0.249
same,glycan array binding signal (z-score),[14],0.138
same,glycan array binding signal (z-score),[15],0.017
same,glycan array binding signal (z-score),[16],1.23
same,glycan array binding signal (z-score),[17],0.297
same,glycan array binding signal (z-score),[18],-0.376
same,glycan array binding signal (z-score),[19],4.28
same,glycan array binding signal (z-score),[20],0.058
same,glycan array binding signal (z-score),[21],-1.31
same,glycan array binding signal (z-score),[22],-0.155
same,glycan array binding signal (z-score),[23],-0.772
same,glycan array binding signal (z-score),[24],1.37
same,glycan array binding signal (z-score),[25],-0.695
same,glycan array binding signal (z-score),[26],-0.576
